This is part of a sample that, as a whole, favours compounds with a hit. Of some 83,000 tested, about 20% had one in any assay.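 Compound tested at a single concentration for 48 hours in 96-well plates; a percent growth value below 10 was scored as active.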 Values without a mark were called inactive. Activity calls are given as the source filed them.
How the values were obtained:
Experiment in all cases: NCI-60 one-dose screen, 48 h (100 = growth as untreated, 0 = no growth, -100 = all killed)
Details in all cases: 10 µM unless noted
DU-145 prostate = test system: DU-145 prostate
K-562 leukemia = test system: K-562 leukemia
MALME-3M melanoma = test system: MALME-3M melanoma
MDA-MB-231 breast = test system: MDA-MB-231 breast
RXF 393 renal = test system: RXF 393 renal
SF-268 CNS = test system: SF-268 CNS
SF-295 CNS = test system: SF-295 CNS
SF-539 CNS = test system: SF-539 CNS
UACC-257 melanoma = test system: UACC-257 melanoma
M14 melanoma = test system: M14 melanoma
HCT-15 colon = test system: HCT-15 colon
HT29 colon = test system: HT29 colon
SNB-75 CNS = test system: SNB-75 CNS
SNB-19 CNS = test system: SNB-19 CNS
U251 CNS = test system: U251 CNS
PC-3 prostate = test system: PC-3 prostate
SK-MEL-5 melanoma = test system: SK-MEL-5 melanoma
UACC-62 melanoma = test system: UACC-62 melanoma
LOX IMVI melanoma = test system: LOX IMVI melanoma
SK-MEL-28 melanoma = test system: SK-MEL-28 melanoma

| SMILES | growth (DU-145 prostate) | growth (K-562 leukemia) | growth (MALME-3M melanoma) | growth (MDA-MB-231 breast) | growth (RXF 393 renal) | growth (SF-268 CNS) | growth (SF-295 CNS) | growth (SF-539 CNS) | growth (UACC-257 melanoma) | growth (M14 melanoma) | growth (HCT-15 colon) | growth (HT29 colon) | growth (SNB-75 CNS) | growth (SNB-19 CNS) | growth (U251 CNS) | growth (PC-3 prostate) | growth (SK-MEL-5 melanoma) | growth (UACC-62 melanoma) | growth (LOX IMVI melanoma) | growth (SK-MEL-28 melanoma) |
| --- | --- | --- | --- | --- | --- | --- | --- | --- | --- | --- | --- | --- | --- | --- | --- | --- | --- | --- | --- | --- |
| CC1(C)CC[C@]2(CO)CC[C@]3(C)C(=CC[C@@H]4[C@@]5(C)CCNCC(C)(C)[C@@H]5CC[C@]43C)[C@@H]2C1 | 81.5% | 7.94% (active) | 63.1% | 73.7% | 61.6% | 105% | 97.6% | 85.8% | 9.86% (active) | -2.42% (active) | 5.97% (active) | 12% | 79.4% | 96.9% | 56.6% | 59% | 71.6% | 94.2% | 76% | -29% (active) |
| O=C(CN1C(=O)NC2NC(=O)NC21)N/N=C/c1cccc([N+](=O)[O-])c1 (stereo not given) | 110% | 103% | 105% | 104% | 104% | 99% | 102% | 100% | 118% | 109% | 100% | 107% | 80% | 98.8% | 111% | 106% | 100% | 88.8% | 98.1% | 111% |
| C=CCn1c(SCC(=O)Nc2ccc(C(=O)/C=C/c3ccc(Cl)cc3)cc2)nnc1-c1ccc(Cl)c(Cl)c1 | 92.2% | 50.4% | 85.2% | 85.2% | 75.1% | 80.4% | 93.9% | 87% | 93.9% | 80.1% | 78.8% | 71.6% | 73.9% | 85.3% | 81% | 51.8% | 82.3% | 62.4% | 72.2% | 101% |
| CCCCCN(CCCCC)CC(O)c1c(Cl)ccc2ccccc12 (stereo not given) | 69.4% | 61.7% | 94.7% | 39.7% | 63.1% | 84.7% | 71.7% | 64.2% | 83.1% | 72.2% | 55.8% | 31.4% | 92% | 92.3% | 80.3% | 75.2% | 72.8% | 59.7% | 71.6% | 97.3% |
| COc1ccc(C(=O)C2OC3=C(C(=O)CC(C)(C)C3)C2c2cccc(Oc3ccccc3)c2)cc1 (stereo not given) | 102% | 87.2% | 112% | 87.5% | 101% | 92.5% | 97.1% | 94.5% | 91% | 98.7% | 89.3% | 91.1% | 86.9% | 92.8% | 88.9% | 81.3% | 90.7% | 72.6% | 92.3% | 103% |
| CCCn1cnc2c(c1=N)C(c1ccc(Cl)cc1)c1sc3c(F)cccc3c1O2 (stereo not given) | 82.2% | 29.1% | 49.8% | 69.7% | 72% | 83.8% | 93.8% | 85.6% | 105% | 70.7% | 40.9% | 20.8% | 90.2% | 87.5% | 59.8% | 65.8% | 63.7% | 85.4% | 82.3% | 80.1% |
| COc1cc(C(=O)n2nc(NCCCc3ccccc3)c3cc(N)ccc32)cc(OC)c1OC | 106% | 88.9% | 100% | 83.1% | 101% | 96.7% | 81% | 93.1% | 120% | 93.6% | 90.8% | 91.8% | 85.2% | 101% | 100% | 79% | 89.4% | 92.2% | 79.9% | 96.4% |
| C=C(C)[C@@H]1CC[C@]2(COCCCNCCCN)CC[C@]3(C)[C@H](CC[C@@H]4[C@@]5(C)CC[C@H](OCCCN)C(C)(C)[C@@H]5CC[C@]43C)[C@@H]12 | -49.5% (active) | -40% (active) | -88.1% (active) | -85.6% (active) | 28.8% | -35% (active) | 102% | -95.7% (active) | 13.8% | -83% (active) | -88.4% (active) | -79.7% (active) | 10.1% | -78.3% (active) | -94.3% (active) | -10% (active) | 67.2% | -88.1% (active) | -93.8% (active) | 16.1% |

Reference: PubChem BioAssay (NCI)
